High-throughput results from PubChem BioAssay.
Sampled rows, rich in hits. Any-hit rate of the full collection: about 19%.
TDP1 cell noCPT – qHTS for Inhibitors of human tyrosyl-DNA phosphodiesterase 1 (TDP1): qHTS in cells in absence of CPT | DT40 Tdp1-/- hTDP1 cells, no CPT, ATP luminescence, 48 h | Potency, µM (titrated, usually from 46.2 µM), most hits filed as inhibitors | actives 15% (n = 420,000); also: nearly all actives have a fitted effect of over 55% in size
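Growth kinetics read by CellTiter-Glo luminescence after ≥48 hr at 37 °C. Cells: DT40 Tdp1-/- stably carrying human TDP1, 400 per well, compound exposure in the absence of CPT (DMSO vehicle).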
KB-V1 MDR tox – qHTS assay for MDR1-selective chemotherapeutics: Primary screen using the drug-selected MDR subline cells KB-V1. AID 1347076, 2019. Potency, µM (highest dose often 46.1 µM), hits mostly cytotoxic. KB-V1 MDR cells viability, CellTiter-Glo, 72 h. actives 3.4% (n = 400,000); also: nearly all actives have a fitted effect of over 60% in size
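In this primary screen, KB-V1 cells overexpressing P-gp are incubated with library compounds (lowest to highest concentration) for 72 h at 37 degrees C before a luminescent ATP viability read.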
HT1080 IDH1KD tx – qHTS for induction of synthetic lethality in tumor cells producing 2HG: qHTS for the HT-1080-IDH1KD cell line; HT-1080 IDH1 knockdown viability, ATP luminescence, 48 h; Potency, µM (top dose mostly 46.1 µM), actives largely listed as cytotoxic; actives 2% (n = 360,000); AID 686971, 2013
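Cytotoxicity counter-line: IDH1KD HT-1080, 48 h, CellTiter-Glo. Curves classed by r2, magnitude and activity.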
HT1080NT lethal – qHTS for induction of synthetic lethality in tumor cells producing 2HG: qHTS for the HT-1080-NT fibrosarcoma cell line. actives 1.6% (n = 360,000). Potency, µM (doses to about 46.1 µM), most hits filed as cytotoxic. AID 686970, 2013. HT-1080-NT fibrosarcoma viability, CellTiter-Glo ATP luminescence, 48 h;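 also: NT is the 2HG producing partner of a matched IDH1 knockdown line; nearly all actives have a fitted effect of over 55% in size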
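Viability by CellTiter-Glo luminescence after 48 h compound exposure at 37C of HT-1080-NT cells (750/well, RPMI, 5% FBS). % activity scaled between DMSO wells and medium-only wells, then curve-fitted and categorized by curve class.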
KB-3-1 tox – qHTS assay for MDR1-selective chemotherapeutics: Primary screen using the parental adenocarcinoma cell KB-3-1. AID 1347075, 2019. Potency, µM (series often up to 46.1 µM), most hits filed as cytotoxic. actives 1.4% (n = 400,000). KB-3-1 viability, CellTiter-Glo ATP luminescence, 72 h; also: nearly all actives have a fitted effect of over 60% in size
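KB-3-1 cells, DMEM (no phenol red) + 10% FBS; compound by pin transfer, 72 h, 37 °C. Readout: CellTiter-Glo luminescence after 10 min. Data normalized, curve-fitted.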
DT40 TDP1 CPT – qHTS for Inhibitors of human tyrosyl-DNA phosphodiesterase 1 (TDP1): qHTS in cells in presence of CPT; actives 12% (n = 420,000); chicken DT40 Tdp1-/-;hTDP1 cells + 20 nM CPT, ATP luminescence, 48 h; Potency, µM (series often up to 46.2 µM), usual class: inhibitors; also: nearly all actives have a fitted effect of over 55% in size
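Chicken DT40 Tdp1-/- cells stably complemented with human TDP1 were seeded at 400 cells/well in medium containing 20 nM camptothecin, exposed to pin-transferred compounds, and grown at 37 °C for at least 48 hr. Viability was read as ATP luminescence.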
Of the large screens only hits and unclear results are named; the others gave an inactive call. Calls follow the shape of the dose curve; as a rule, active = well fitted curve in the direction sought with a large enough effect; inconclusive = small, poorly fitted or top-dose-only effect, or another doubt; inactive = no such curve, though single readings can be large; an effect the other way counts as inactive or inconclusive.

Oc1ccc(Cn2ccnc2)c2cccnc12	TDP1 cell noCPT inconclusive, HT1080 IDH1KD tx inconclusive, HT1080NT lethal inconclusive, KB-3-1 tox inconclusive
CN(Cc1ccccc1)c1nc(N)nc(Cl)c1C=O	TDP1 cell noCPT inconclusive, HT1080 IDH1KD tx 18µM, HT1080NT lethal inconclusive
CC1CCc2nc3ncn(Cc4cccc(F)c4)c(=O)c3cc2C1 (stereo not given)	TDP1 cell noCPT inconclusive, DT40 TDP1 CPT inconclusive (no result: HT1080 IDH1KD tx, HT1080NT lethal)
CCc1cc(C(=O)N2CCN(C(=O)c3ccco3)CC2)sc1C	KB-3-1 tox inconclusive
O=C(Nc1nc2ccccc2[nH]1)c1cccc(F)c1	TDP1 cell noCPT 16.4µM, HT1080 IDH1KD tx inconclusive, DT40 TDP1 CPT inconclusive
CC(Oc1ccc(Br)cc1)C(=O)N(C)CC(=O)Nc1ccc(N2CCOCC2)cc1 (stereo not given)	none
O=C(NC1CCCCCC1)c1ccc(CS(=O)Cc2cccc(Cl)c2)o1 (stereo not given)	TDP1 cell noCPT inconclusive, DT40 TDP1 CPT inconclusive
Cc1ccc(C(C)C)c(OCCCN2CCc3ccccc3C2)c1	TDP1 cell noCPT inconclusive, DT40 TDP1 CPT inconclusive
CCC(=O)N1CCC1(C)C(=O)Nc1ccc2nc(C)ccc2c1 (stereo not given)	TDP1 cell noCPT inconclusive, HT1080NT lethal inconclusive
Cc1ccccc1CSc1nnc(-c2cccs2)n1Cc1ccco1	TDP1 cell noCPT 23µM, KB-V1 MDR tox 5.8µM, DT40 TDP1 CPT inconclusive
COc1ccc(-c2nc(NC(=O)c3cc(C(C)(C)C)nn3C)sc2C)cc1	TDP1 cell noCPT 20.6µM, KB-V1 MDR tox 2.31µM, HT1080 IDH1KD tx inconclusive, HT1080NT lethal 15.8µM, DT40 TDP1 CPT inconclusive
C=CC[C@@H](CC(=O)N[C@H](CO)Cc1ccccc1)C(=O)N[C@H](COC(=O)[C@@H](CC=C)Cc1ccc(F)cc1)C(C)(C)C	TDP1 cell noCPT inconclusive, HT1080NT lethal inconclusive, KB-3-1 tox 21µM, DT40 TDP1 CPT inconclusive
CCOc1ccc2nc(N/C(N)=N/S(=O)(=O)c3ccc(C)cc3)nc(C)c2c1	TDP1 cell noCPT inconclusive, DT40 TDP1 CPT inconclusive
CC1CC1C(=O)OCC(=O)NC(=O)NCc1ccco1 (stereo not given)	none
CC(=O)Nc1cc(-c2cccc(C(=O)N(C)C)c2)cn2c(-c3ccc(F)cc3)cnc12	TDP1 cell noCPT inconclusive, DT40 TDP1 CPT inconclusive
CCN(CC(=O)Nc1c(F)cccc1F)C(=O)CCc1nc2cc(S(=O)(=O)N(C)C)ccc2n1CC	none
NC(=O)C1(Nc2ccc(-c3ccc(Cl)cc3)cc2)CCCC1	TDP1 cell noCPT inconclusive, KB-3-1 tox inconclusive, DT40 TDP1 CPT 16µM
CCCC(=NC(C)CC)C1=C(O)CC(c2ccccc2)CC1=O (stereo not given)	TDP1 cell noCPT inconclusive, DT40 TDP1 CPT inconclusive
O=C(Cn1c(-c2cccs2)cc2ccccc21)NCCCN1CCN(c2cccc(Cl)c2)CC1	TDP1 cell noCPT 16µM, DT40 TDP1 CPT inconclusive (no result: HT1080 IDH1KD tx, HT1080NT lethal)
CC1C(=O)N(Cc2cn(CCC3OCCO3)nn2)CCS(=O)(=O)N1Cc1ccc(-c2cccc(N(C)C)c2)cc1 (stereo not given)	TDP1 cell noCPT 16µM, DT40 TDP1 CPT 9.2µM
CC(=O)Nc1cccc(-c2cc(NC(C)=O)c3ncc(-c4ccc(F)cc4)n3c2)c1	TDP1 cell noCPT 15µM, KB-V1 MDR tox inconclusive, HT1080 IDH1KD tx inconclusive, DT40 TDP1 CPT inconclusive
COc1cccc(NC(=O)Cn2c(=O)oc3cc(S(=O)(=O)N4CCCCC4)ccc32)c1	TDP1 cell noCPT inconclusive, KB-3-1 tox inconclusive, DT40 TDP1 CPT inconclusive (no result: HT1080 IDH1KD tx, HT1080NT lethal)
Cc1cc(-n2c(C)c3c(C)nnc(C)c3c2C)ccc1N	TDP1 cell noCPT inconclusive, DT40 TDP1 CPT 8.2µM
CC(C)Cn1cnc2c1c(=O)n(C)c(=O)n2C	KB-V1 MDR tox inconclusive
Cc1ccc(-c2nnc3c4ccccc4c(-c4ccccc4)nn23)cc1	none (no result: KB-V1 MDR tox, HT1080 IDH1KD tx, HT1080NT lethal, KB-3-1 tox)
CCN(C(=O)CN1C(=O)COc2ccc(S(=O)(=O)N3CCOCC3)cc21)c1cccc(C)c1	TDP1 cell noCPT 18µM, DT40 TDP1 CPT inconclusive (no result: KB-V1 MDR tox, HT1080 IDH1KD tx, HT1080NT lethal, KB-3-1 tox)
COC(=O)[C@@]1(Cc2ccc(OC)cc2)[C@H]2c3cc(C(=O)N(C)C)n(C[C@H](O)CO)c3C[C@H]2CN1C(=O)c1ccccc1	none
Cc1ccc(Nc2nnc(SCC3CCCCO3)s2)cc1 (stereo not given)	TDP1 cell noCPT inconclusive, KB-V1 MDR tox inconclusive
O=S(=O)(N/N=C/c1cccc(OC2CSC2)c1)c1ccccc1	TDP1 cell noCPT inconclusive, KB-V1 MDR tox inconclusive, KB-3-1 tox inconclusive, DT40 TDP1 CPT 16.4µM
CN1CCN(CCCNC(=O)Cn2c(-c3cccs3)cc3ccccc32)CC1	TDP1 cell noCPT inconclusive, DT40 TDP1 CPT inconclusive (no result: HT1080 IDH1KD tx, HT1080NT lethal)
COc1ccc(N2C(=O)CC(Sc3nnc(-c4ccccc4F)n3C)C2=O)cc1 (stereo not given)	TDP1 cell noCPT 5.17µM, DT40 TDP1 CPT 4.11µM
Cc1c(NC(=O)/C(C#N)=C/c2ccc(-c3ccc(Cl)cc3)o2)c(=O)n(-c2ccccc2)n1C	TDP1 cell noCPT 14.6µM, KB-V1 MDR tox inconclusive, DT40 TDP1 CPT 10.3µM
COCCCNC(=O)CN1C(=O)/C(=C/c2ccccc2C)Sc2ccccc21	KB-V1 MDR tox inconclusive
O=C(CC1SC(=O)N(c2ccccc2)C1=O)Nc1cccc2ccccc12 (stereo not given)	TDP1 cell noCPT 5.2µM, DT40 TDP1 CPT 3.3µM
O=C(Nc1cccc(C(F)(F)F)c1)C1CC(=O)N(CCc2ccccc2)C1 (stereo not given)	TDP1 cell noCPT inconclusive, DT40 TDP1 CPT inconclusive
CCc1nnc(NC(=O)CCC(=O)N2CCN(Cc3ccc(Cl)cc3)CC2)s1	TDP1 cell noCPT 23µM, DT40 TDP1 CPT 18µM
